Out of some 22,000 compounds screened, about 220 (1%) were called active. Cut-off read from the data, not from the text of the source: active = inhibition above about 35%; inactive = the rest. This excerpt belongs to a sample that is enriched for actives.

The assay deals with Mitogen-activated protein kinase kinase kinase 5 (Homo sapiens) (UniProt Q99683). Briefly: ASK1 kinase inhibitors, primary screen, biochemical, AlphaScreen (AID 1159602).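 Note: 0% = median of compound wells and 100% = no enzyme.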 Particulars: AlphaScreen MKK6 phosphorylation by ASK1, luminescence; at 7.44 µM; active compounds read high. On the technique in general: Bead proximity is the source of the signal in Alpha formats.
Chain of Mitogen-activated protein kinase kinase kinase 5 (Homo sapiens) (Q99683 whole entry, looked up): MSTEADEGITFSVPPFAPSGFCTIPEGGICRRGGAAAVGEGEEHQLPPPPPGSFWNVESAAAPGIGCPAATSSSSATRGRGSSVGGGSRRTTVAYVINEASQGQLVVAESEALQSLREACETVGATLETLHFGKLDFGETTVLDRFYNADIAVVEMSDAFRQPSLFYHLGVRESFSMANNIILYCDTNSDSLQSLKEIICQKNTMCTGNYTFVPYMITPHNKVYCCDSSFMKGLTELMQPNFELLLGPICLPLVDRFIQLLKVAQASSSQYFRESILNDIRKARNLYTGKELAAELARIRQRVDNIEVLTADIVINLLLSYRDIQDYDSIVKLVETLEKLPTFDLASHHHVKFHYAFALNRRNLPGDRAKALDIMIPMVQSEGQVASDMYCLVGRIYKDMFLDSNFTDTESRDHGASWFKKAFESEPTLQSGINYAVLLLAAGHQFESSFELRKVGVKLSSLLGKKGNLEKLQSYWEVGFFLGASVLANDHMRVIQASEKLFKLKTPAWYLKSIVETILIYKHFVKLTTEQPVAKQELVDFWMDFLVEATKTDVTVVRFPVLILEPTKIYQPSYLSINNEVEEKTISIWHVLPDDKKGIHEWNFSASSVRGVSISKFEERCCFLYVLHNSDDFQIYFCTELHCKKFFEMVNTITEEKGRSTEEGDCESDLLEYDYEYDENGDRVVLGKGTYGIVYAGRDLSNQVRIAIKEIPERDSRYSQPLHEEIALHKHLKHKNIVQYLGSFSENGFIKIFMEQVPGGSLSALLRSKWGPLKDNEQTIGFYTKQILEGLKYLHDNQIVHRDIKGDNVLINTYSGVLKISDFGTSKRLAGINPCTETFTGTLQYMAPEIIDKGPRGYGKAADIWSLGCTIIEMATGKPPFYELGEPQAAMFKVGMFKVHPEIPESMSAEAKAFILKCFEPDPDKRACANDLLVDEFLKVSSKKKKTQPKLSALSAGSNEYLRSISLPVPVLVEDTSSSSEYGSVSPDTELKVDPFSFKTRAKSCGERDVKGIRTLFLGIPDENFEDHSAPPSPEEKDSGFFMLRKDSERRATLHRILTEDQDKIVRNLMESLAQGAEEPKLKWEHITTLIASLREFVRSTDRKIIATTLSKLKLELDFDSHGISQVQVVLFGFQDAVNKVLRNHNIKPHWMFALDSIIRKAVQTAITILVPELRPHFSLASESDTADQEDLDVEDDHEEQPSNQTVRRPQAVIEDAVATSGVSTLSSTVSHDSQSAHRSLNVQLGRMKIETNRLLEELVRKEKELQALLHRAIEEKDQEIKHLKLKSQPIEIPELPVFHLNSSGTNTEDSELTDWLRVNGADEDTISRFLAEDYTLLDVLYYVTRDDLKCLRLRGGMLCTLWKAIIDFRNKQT
As to `O=C(Nc1ccncc1)OC1CCN(C(=O)[C@H](O)COc2ccc(Br)cc2)CC1`, the inhibition was -3.38% (inactive).

As for `O=C(NCC(O)c1ccc(Br)cc1)c1cn(-c2cccc3c(=O)[nH]ccc23)nn1` (stereo not given), the inhibition was 13.4% (inactive).

For the compound `COC(=O)c1cccc(-n2ncc3cc(Nc4ccccc4)ccc32)c1`, the inhibition was -20.5% (inactive).

Consider `FC(F)(F)c1cnc(Nc2ccc(N3CCOCC3)cc2)cc1-n1ncc2ccccc21`, for which the inhibition was -0.62% (inactive).

Regarding `CCNc1nc(C(=O)NCc2ccccc2)cs1`, the inhibition was -2.48% (inactive).

On to `c1ccc(CNc2nc(Nc3cccnc3)nc3c2ncn3-c2ccccc2)cc1`, for which the inhibition was 8.4% (inactive).

Take `FC(F)(F)c1cccc(CNc2ncnc3nc(N4CCC(N5CCOCC5)CC4)[nH]c23)c1`: the inhibition is -8.59% (inactive).

As to `CC(C)c1nc2ccc(-c3cn[nH]c3)cc2c(=O)[nH]1`, the inhibition was 12.2% (inactive).

For `CCCNc1nc(N2CCCC(C(=O)N(CC)CC)C2)nc2c1ncn2Cc1ccc(C(F)(F)F)cc1` (stereo not given), the inhibition was 15.8% (inactive).

As for `c1nc(NC2CC2)c2[nH]c(N3CCC(N4CCOCC4)CC3)nc2n1`, the inhibition is -10.6% (inactive).

`CCCN1CCN(c2c(Cl)cccc2NC(=O)Nc2ccc(Br)cc2)CC1`: the inhibition is -17.3% (inactive).

For the compound `NC(=O)c1ccc(-c2nc(Nc3ccc(N4CCOCC4)cc3)c3ncn(-c4ccccc4)c3n2)cc1`, the inhibition was 4.79% (inactive).

In the case of `CCN(CC)C(=O)C1CCCN(c2nc(Nc3ccc(NC(C)=O)cc3)c3ncn(C4CCCCC4)c3n2)C1` (stereo not given), the inhibition is -11% (inactive).

Take `O=C(Nc1cccc(Cl)c1N1CCC(N2CCCCC2)CC1)c1ccc(Br)o1`: the inhibition was 9.68% (inactive).

For `CC(=O)Nc1ccc(Nc2nc(N3CCc4ccccc4C3)nc3c2ncn3C(C)C)cc1`, the inhibition was 14% (inactive).

Turning to `Nc1cccc(-c2cncc(C(=O)NCCOc3ccccc3)c2)c1`, the inhibition was 1.06% (inactive).

For `O=C(NC1CC1)c1ccc(-c2ncc(C(=O)Nc3ccc(N4CCOCC4)cc3)s2)cc1`, the inhibition is 1.95% (inactive).

Regarding `COc1cc(Nc2nc(Nc3cccc(N(C)C)c3)nc3nc[nH]c23)cc(OC)c1OC`, the inhibition was 27% (inactive).

In the case of `c1ccc(-n2cnc(-c3ccnc(Nc4ccc(N5CCOCC5)cc4)c3)n2)cc1`, the inhibition was 9.1% (inactive).

Take `FC(F)(F)c1ccc(Cn2cnc3c(NC4CCN(Cc5ccccc5)CC4)nc(Nc4nccc5ccccc45)nc32)cc1`: the inhibition was 7.54% (inactive).

As to `O=C(c1cccnc1)N1CCCC(Nc2ccc3[nH]ncc3c2)C1` (stereo not given), the inhibition was -32% (inactive).

For `Nc1nc(NCCCN2CCCC2=O)cc(Nc2cnccn2)n1`, the inhibition was 0.26% (inactive).

`c1ccc(-n2cnc3c(NCCN4CCOCC4)nc(Nc4ccc(-n5ccnc5)cc4)nc32)cc1`: the inhibition is 5.99% (inactive).

For `FC(F)(F)c1ccc(Cn2cnc3c(Nc4ccc(Oc5ccccc5)cc4)nc(N4CCOCC4)nc32)cc1`, the inhibition is 18% (inactive).

`Nc1nc(NCCO)cc(N2CCOCC2)n1`: the inhibition is -6.61% (inactive).

`O=C(Cc1cn(-c2ccc(N3CCC(N4CCOCC4)CC3)nn2)c2ccccc12)NCCCN1CCCC1=O`: the inhibition is -20.2% (inactive).

Take `CC(C)n1cnc2c(Nc3ccc(N4CCOCC4)cc3)nc(NC3CCC(O)CC3)nc21` (stereo not given): the inhibition is 6.93% (inactive).

`O=C(NCCN1CCOCC1)c1csc(N2CCC(N3CCOCC3)CC2)n1`: the inhibition is -5.25% (inactive).

`COc1ccc(CCNC(=O)c2ccnc(-c3ccc(C(=O)NC4CC4)cc3)c2)cc1`: the inhibition is -2.59% (inactive).

With `CC(=O)Nc1ccc(Nc2nc(Nc3ccc(-n4ccnc4)cc3)nc3c2ncn3-c2ccsc2)cc1`, the inhibition is 4.85% (inactive).

Take `O=C1CCCN1CCn1cnc2c(NC3CC3)nc(NCc3ccc4c(c3)OCO4)nc21`: the inhibition is -15.8% (inactive).

As to `COc1ccc(-c2cc(C(=O)Nc3ccc(N4CCOCC4)cc3)ccn2)cc1`, the inhibition was 11.5% (inactive).

For the compound `FC(F)(F)c1cccc(CNc2ncnc3nc(Nc4ccncn4)[nH]c23)c1`, the inhibition is 14.3% (inactive).

In the case of `COc1ccc(CCNc2cc(Nc3cc(OC)c(OC)c(OC)c3)nc(N)n2)cc1`, the inhibition is -1.19% (inactive).

On to `c1cc(-c2cncc(N3CCOCC3)c2)nc(Nc2ccc3c(c2)OCO3)n1`, for which the inhibition was -4.36% (inactive).

Consider `NS(=O)(=O)c1ccc(Nc2nccc(-c3cccc(Cl)c3)n2)cc1`, for which the inhibition is -4.08% (inactive).

As to `CCN(CC)c1nc(Nc2cc(OC)c(OC)c(OC)c2)nc(Nc2nc3ccccc3n2C)n1`, the inhibition is 3.84% (inactive).

For `Cc1noc(C)c1-c1nc(NC2CC2)c2ncn(-c3ccsc3)c2n1`, the inhibition was -7.13% (inactive).

For `O=C(NCCCN1CCCC1=O)C1CCN(c2ccc(Cl)nn2)CC1`, the inhibition was -13.9% (inactive).

With `c1cn(-c2ccc(Nc3nc4ncnc(NC5CC5)c4[nH]3)cc2)cn1`, the inhibition is 18.6% (inactive).

As to `FC(F)(F)c1cccc(CNc2nc(N3CCN(Cc4ccc5c(c4)OCO5)CC3)nc3c2ncn3-c2ccccc2)c1`, the inhibition is 36.7% (active).

In the case of `c1ccc(N2CCN(c3nc(NCc4nc5ccccc5[nH]4)c4ncn(-c5ccsc5)c4n3)CC2)nc1`, the inhibition is -8.09% (inactive).

For `Nc1nc(Nc2ccc(-n3ccnc3)cc2)cc(NC2CCN(Cc3ccccc3)CC2)n1`, the inhibition was 18.2% (inactive).

As for `O=C(NC1CC1)c1ccc(-c2nc(NC3CCN(Cc4ccccc4)CC3)c3ncn(C4CCCCC4)c3n2)cc1`, the inhibition is 9.66% (inactive).

In the case of `Cc1cccc(CC(=O)Nc2cnn(-c3cccc(C(=O)Nc4ccc(N5CCOCC5)cc4)c3)c2)c1`, the inhibition was 16.2% (inactive).

The term inhibition denotes the drop in the measured response relative to a control, in per cent.

Values taken from PubChem BioAssay AID1159602 (The Scripps Research Institute Molecular Screening Center, 2016).
